Experimental data from PubChem BioAssay (NCATS).
Inconclusive results are not listed. Activity calls are given as the source filed them. Calls follow the shape of the dose curve; as a rule, active = well fitted curve in the direction sought with a large enough effect; inconclusive = small, poorly fitted or top-dose-only effect, or another doubt; inactive = no such curve, though single readings can be large; an effect the other way counts as inactive or inconclusive.

Legend:
[1] = Cellular Toxicity (caspase-3) Mesangial (AID 660); conditions: mesangial cells, normalized: DMSO 0%, 100 µM tamoxifen 100%; at 91.7 µM (top of the series);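 also: combined caspase 3 and 7 activity read by Caspase-Glo luminescence; cells exposed to compound for 16 h before the caspase read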
In short: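 AC50 values come from Hill-equation fits of caspase 3/7 activation, measured as Caspase-Glo luminescence in human glomerular mesangial cells exposed to compound for 16 h at 37 °C; 100% set by 100 uM tamoxifen.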

[2] = Cellular Toxicity (caspase-3) SK-N-SH (AID 661);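 also: 0% = DMSO basal and 100% = 10 µM staurosporine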
In short: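 Apoptosis readout in SK-N-SH neuroblastoma: Caspase-Glo 3/7 luminescence following 16 hr treatment in complete culture medium. Normalization used DMSO and 10 uM staurosporine controls.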

[3] = Cellular Toxicity (caspase-3) H-4-II-E (AID 663); conditions: H-4-II-E rat hepatoma, scaled: DMSO 0%, 100 µM tamoxifen 100%; at 92.2 µM (top of the series);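 also: cells exposed to compound for 16 hr before readout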
In short: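 H-4-II-E rat hepatoma, 1500 cells/well, 5 hr settle at 37 °C; compound 16 hr, 37 °C, complete medium; Caspase-Glo 3/7, 20 min RT; luminescence. DMSO = 0%, 100 uM tamoxifen = 100%; Hill-equation AC50.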

[4] = Cellular Toxicity (caspase-3) Hek293 (AID 664); conditions: HEK293 caspase-3 activation, DMSO = 0%, 100 µM tamoxifen = 100%; at 92.2 µM (top of the series);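 also: cells exposed to compound for 16 h at 37 °C before readout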
In short: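 Apoptosis readout: Caspase-Glo 3/7 signal in human HEK293 cells following 16-hour compound incubation. Responses scaled between DMSO baseline and 100 uM tamoxifen.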

[5] = Cellular Toxicity (caspase-3) N2a (AID 665);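 also: compound exposure lasted 16 h at 37 °C before readout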
In short: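 Concentration-response qHTS: compound-induced caspase-3/7 luminescence in N2a cells (16 h, 37 °C), relative to DMSO and 10 uM staurosporine controls; AC50 obtained using the standard Hill equation.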

[6] = Cellular Toxicity (caspase-3) NIH 3T3 (AID 666);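 also: caspase signal read after 16 h compound exposure; 0% = DMSO basal and 100% = 100 µM tamoxifen stimulation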
In short: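 Activity: caspase-3/7 induction, NIH 3T3 cells, 16 hr treatment at 37°C, luminescent Caspase-Glo detection; AC50 via Hill equation.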

[7] = biological target: Cytochrome P450 3A4 (Homo sapiens) (UniProt P08684); test: qHTS Assay for Inhibitors and Substrates of Cytochrome P450 3A4 (AID 884); also: % is scaled to controls: 0 for no effect and ±100 for the full control effect; nearly all actives have a fitted effect of over 50% in size
In short: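 Luminescent readout of luciferin produced by CYP3A4 (20 nM) dealkylation of Luciferin-PPXE, 25 uM (its KM). NADPH-driven reaction ran 60 min at RT after 10 min compound preincubation; data scaled to 57 uM ketoconazole as 100% inhibition.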

[8] = Cell Viability - LYMP2-001 (AID 921);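 also: 0% = DMSO only and full inhibition = tetraoctylammonium bromide control wells; nearly all actives have a fitted effect of over 70% in size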
In short: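 Cellular ATP loss read by luciferase luminescence after 24 h compound exposure at 37 C in complete medium. LYMP2-001 lymphoblastoid cells, 2500/well; qHTS concentration-response data fitted with Hill equation for AC50.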

[9] = MultiTox-Fluor Cytotoxicity Assay - LYMP1-001 - Dead Cells (AID 946);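 also: 0% = DMSO and 100% = tetraoctylammonium bromide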
In short: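 LYMP1-001 lymphoblastoid cells (2500/well) treated 16 h at 37 C. Dead-cell protease cleavage of bis-AAF-R110 read at Ex/Em 485/520. Normalized to DMSO and 15 uM tetraoctylammonium bromide; AC50 from Hill fits.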

[10] = Cell Viability - LYMP1-002 - Assay at 16 hr (AID 948);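 also: 0% = DMSO alone and full effect = 92 µM tetraoctylammonium bromide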
In short: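 ATP luminescence (CellTiter-Glo) was measured after 16 hr compound exposure at 37 C of 2500 lymphoblastoid LYMP1-002 cells per well. Concentration-response curves were fitted with the Hill equation to give AC50.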

[11] = MultiTox-Fluor Cytotoxicity Assay - LYMP1-002 - Live Cells (AID 955); also: % is scaled to controls: 0 for no effect and ±100 for the full control effect
In short: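 In this qHTS viability format, lymphoblastoid cells (LYMP1-002, human) received compound for 16 hr at 37 C. Fluorogenic GF-AFC cleavage by viable cells was detected at 405/510 nm after 1 h at room temperature.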

[12] = MultiTox-Fluor Cytotoxicity Assay - LYMP1-002 - Dead Cells (AID 960);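 also: 0% = DMSO and 100% = tetraoctylammonium bromide; nearly all actives have a fitted effect of over 60% in size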
In short: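 Concentration-dependent increases in membrane-leaked protease activity are quantified in LYMP1-002 cells after 16 hr treatment; values are normalized against DMSO and tetraoctylammonium bromide (15 uM) controls and AC50 derived by Hill modeling.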

[13] = MultiTox-Fluor Cytotoxicity Assay - LYMP1-003 - Dead Cells (AID 961);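 also: 0% = DMSO and 100% = tetraoctylammonium bromide; nearly all actives have a fitted effect of over 70% in size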
In short: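 LYMP1-003 human lymphoblastoid cells (2500/well) exposed to compound 16 h at 37 C in complete medium; dead-cell protease read with bis-AAF-R110 fluorescence (Ex/Em 485/520) after 60 min at room temperature. Normalized to DMSO and 15 uM tetraoctylammonium bromide; AC50 from Hill fit.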

[14] = MultiTox-Fluor Cytotoxicity Assay - LYMP1-003 - Live Cells (AID 962);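 also: 0% = DMSO only and full loss = 92 µM tetraoctylammonium bromide; cytotoxic hits lower the live-cell protease signal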
In short: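 Human lymphoblastoid line LYMP1-003 in complete culture medium, treated 16 hr with titrated compounds. Viable cells quantified via cell-permeant GF-AFC substrate fluorescence; AC50 derived by Hill fitting.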

[15] = Cell Viability - LYMP1-003 - Assay at 24 hr (AID 963);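 also: plate controls were DMSO only for no effect and tetraoctylammonium bromide positive control for full effect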
In short: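 The lymphoblastoid line was treated with titrated compounds for 24 hours, and viable cell number estimated from luciferase-based ATP luminescence.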

[16] = biological target: Cytochrome P450 3A4 (Homo sapiens) (UniProt P08684); test: qHTS Assay for Activators of Cytochrome P450 3A4 (AID 885); also: nearly all actives have a fitted effect of over 65% in size
In short: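 Human CYP3A4 dealkylates Luciferin-PPXE to luciferin, which luciferase detection converts to light. Substrate was at its KM (25uM), buffer 200mM KPO4, reaction 60 min at RT.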

[17] = MultiTox-Fluor Cytotoxicity Assay - LYMP1-001 - Live Cells (AID 947);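 also: 0% = DMSO only and full inhibition = tetraoctylammonium bromide control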
[18] = Cell Viability - LYMP1-003 - Assay at 40 hr (AID 964); also: % is scaled to controls: 0 for no effect and ±100 for the full control effect; nearly all actives have a fitted effect of over 60% in size
In short: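 Acute toxicity is scored as a concentration-dependent loss of intracellular ATP in LYMP1-003 cells (2500/well, complete medium) after 40 hr at 37 C, measured by CellTiter-Glo luminescence; AC50 values derive from standard Hill modelling.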

[19] = Cell Viability - LYMP2-003 (AID 965);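 also: cells exposed to compounds for 24 h before reading; 0% = DMSO only and full effect = 92 µM tetraoctylammonium bromide; nearly all actives have a fitted effect of over 50% in size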
In short: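 CellTiter-Glo luminescence quantified ATP loss after 24 h compound treatment of LYMP2-003 lymphoblastoid cells at 37 C. Titration series were fitted with the standard Hill equation to give AC50.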

[20] = Cellular Toxicity (caspase-3) Renal Proximal Tubule (AID 667); conditions: Potency: caspase-3 activation;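 also: cells exposed to compound for 16 hours at 37 °C before detection; 0% = DMSO basal and 100% = 10 µM staurosporine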
In short: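 Caspase 3/7 activation measured by luminescent aminoluciferin release in primary rat proximal tubule cells after 16 hr compound exposure at 37 °C. AC50 from Hill-fitted concentration-response, scaled between DMSO and 10 uM staurosporine.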

Chain of Cytochrome P450 3A4 (Homo sapiens) (P08684 whole entry, looked up): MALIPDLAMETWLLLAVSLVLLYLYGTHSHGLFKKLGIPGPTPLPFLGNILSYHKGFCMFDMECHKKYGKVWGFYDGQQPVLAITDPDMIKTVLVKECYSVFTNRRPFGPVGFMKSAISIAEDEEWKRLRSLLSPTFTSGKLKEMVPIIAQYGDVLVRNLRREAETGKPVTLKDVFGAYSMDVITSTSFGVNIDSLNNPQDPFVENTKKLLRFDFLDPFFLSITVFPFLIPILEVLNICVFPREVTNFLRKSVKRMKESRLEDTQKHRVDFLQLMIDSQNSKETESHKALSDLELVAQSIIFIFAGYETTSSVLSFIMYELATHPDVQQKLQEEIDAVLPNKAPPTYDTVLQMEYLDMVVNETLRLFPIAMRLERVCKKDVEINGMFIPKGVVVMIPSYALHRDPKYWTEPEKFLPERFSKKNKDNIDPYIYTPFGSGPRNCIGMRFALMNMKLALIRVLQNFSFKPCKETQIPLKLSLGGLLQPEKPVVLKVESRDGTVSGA

CCCCOCCOCCSC#N
inactive: caspase-3 activation [1] -0.616% | outcome [2] | caspase-3 activation [3] 0.183% | caspase-3 activation [4] -2.09% | outcome [5] | outcome [6] | Potency [7] | Potency [8] | outcome [9] | outcome [10] | outcome [11] | outcome [12] | Potency [13] | Potency [14] | Potency [15]

C[C@@H]1CC2(OC3C[C@@]4(C)C5=CC[C@H]6C(C)(C)C(O[C@@H]7OC[C@@H](O)[C@H](O)[C@H]7O)CC[C@@]67C[C@@]57CC[C@]4(C)C31)OC(O)C1(C)OC21 (stereo partly drawn)
inactive: caspase-3 activation [1] -0.636% | outcome [2] | caspase-3 activation [3] 1.92% | caspase-3 activation [4] 2.55% | outcome [5] | outcome [6] | outcome [16] | Potency [8] | outcome [9] | outcome [17] | outcome [10] | outcome [11] | Potency [13] | Potency [14] | Potency [15] | Potency [18] | Potency [19]

O=[N+]([O-])c1cccc(Cl)c1
inactive: caspase-3 activation [1] -0.653% | outcome [2] | caspase-3 activation [3] 0.41% | caspase-3 activation [4] -2.38% | outcome [5] | outcome [6] | Potency [7] | Potency [8] | outcome [9] | outcome [17] | outcome [10] | outcome [11] | outcome [12] | Potency [13] | Potency [14] | Potency [15] | Potency [19]

O=C(O)c1cccc([N+](=O)[O-])c1
inactive: caspase-3 activation [1] -1.42% | outcome [2] | caspase-3 activation [3] -0.0521% | caspase-3 activation [4] 2.38% | outcome [5] | outcome [6] | Potency [7] | Potency [8] | outcome [9] | outcome [17] | outcome [10] | outcome [11] | Potency [13] | Potency [14] | Potency [15] | Potency [18] | Potency [19]

O=C1CCCCC1
inactive: caspase-3 activation [1] 1.1% | outcome [2] | caspase-3 activation [3] 0.476% | caspase-3 activation [4] 0.988% | outcome [5] | outcome [6] | Potency [7] | Potency [8] | outcome [9] | outcome [10] | outcome [11] | outcome [12] | Potency [13] | Potency [14] | Potency [15] | Potency [18] | Potency [19]

CCCCCCCCCCCCOCC1CO1 (stereo not drawn)
inactive: caspase-3 activation [1] 1.85% | outcome [2] | caspase-3 activation [3] 3.02% | caspase-3 activation [4] 2.47% | outcome [5] | outcome [6] | Potency [7] | Potency [8] | outcome [9] | outcome [17] | outcome [10] | outcome [11] | outcome [12] | Potency [13] | Potency [14] | Potency [15] | Potency [18] | Potency [19]

OC1CCCC1
inactive: caspase-3 activation [1] -0.56% | outcome [2] | caspase-3 activation [3] 0.647% | caspase-3 activation [4] -1.06% | outcome [5] | outcome [6] | Potency [7] | Potency [8] | outcome [9] | outcome [10] | outcome [11] | Potency [13] | Potency [14] | Potency [15] | Potency [18] | Potency [19]

Cc1cc(C2(c3cc(C)c(O)cc3C)OS(=O)(=O)c3ccccc32)c(C)cc1O
inactive: caspase-3 activation [1] -0.0933% | outcome [2] | caspase-3 activation [3] 2.61% | caspase-3 activation [4] 4.58% | outcome [5] | outcome [6] | outcome [16] | Potency [8] | outcome [9] | outcome [10] | outcome [11] | Potency [13] | Potency [14] | Potency [15] | Potency [18] | Potency [19]

CC=O
inactive: caspase-3 activation [1] 1.5% | outcome [2] | caspase-3 activation [3] 1.97% | caspase-3 activation [4] 2.27% | outcome [5] | outcome [6] | Potency [7] | Potency [8] | outcome [9] | outcome [17] | outcome [10] | outcome [11] | outcome [12] | Potency [14] | Potency [15]

CC(=O)Nc1ccc(C)cc1
inactive: caspase-3 activation [1] 0.522% | outcome [2] | caspase-3 activation [3] 0.606% | outcome [5] | outcome [6] | Potency [20] | Potency [7] | Potency [8] | outcome [9] | outcome [17] | outcome [10] | outcome [11] | outcome [12] | Potency [13] | Potency [14] | Potency [15] | Potency [18]

CC(=O)c1ccc([N+](=O)[O-])cc1
inactive: caspase-3 activation [1] -0.175% | outcome [2] | caspase-3 activation [3] 0.949% | caspase-3 activation [4] -0.704% | outcome [5] | outcome [6] | Potency [8] | outcome [9] | outcome [17] | outcome [10] | outcome [11] | outcome [12] | Potency [13] | Potency [14] | Potency [15] | Potency [18] | Potency [19]

Clc1ccc(Cl)c(Cl)c1Cl
inactive: caspase-3 activation [1] -0.853% | outcome [2] | caspase-3 activation [3] -0.982% | caspase-3 activation [4] -1.37% | outcome [5] | outcome [6] | Potency [7] | Potency [8] | outcome [9] | outcome [17] | outcome [10] | outcome [11] | outcome [12] | Potency [14] | Potency [15] | Potency [18] | Potency [19]

CC/C=C1/OC(=O)c2ccccc21
inactive: caspase-3 activation [1] 0.157% | outcome [2] | caspase-3 activation [3] 0.49% | outcome [5] | outcome [6] | Potency [20] | Potency [8] | outcome [9] | outcome [10] | outcome [11] | outcome [12] | Potency [13] | Potency [14] | Potency [15] | Potency [18] | Potency [19]

O=Cc1cccc(Br)c1
inactive: caspase-3 activation [1] 1.82% | outcome [2] | caspase-3 activation [3] 2.2% | outcome [5] | outcome [6] | Potency [20] | Potency [7] | Potency [8] | outcome [9] | outcome [17] | outcome [10] | outcome [11] | outcome [12] | Potency [13] | Potency [14] | Potency [15] | Potency [18] | Potency [19]

CCCCC(CC)CNCC(CC)CCCC (stereo not drawn)
inactive: caspase-3 activation [1] -1.31% | outcome [2] | caspase-3 activation [3] -0.122% | outcome [5] | outcome [6] | Potency [20] | Potency [7] | Potency [8] | outcome [9] | outcome [17] | outcome [10] | outcome [11] | outcome [12] | Potency [13] | Potency [14] | Potency [15] | Potency [18] | Potency [19]

O=C(O)c1ccc(Cl)c(Cl)c1
inactive: caspase-3 activation [1] -0.246% | outcome [2] | caspase-3 activation [3] -0.517% | outcome [5] | outcome [6] | Potency [20] | Potency [7] | Potency [8] | outcome [9] | outcome [17] | outcome [10] | outcome [11] | outcome [12] | Potency [13] | Potency [14] | Potency [18] | Potency [19]
